For assay [1], the target named is Cytochrome P450 2D6 (Homo sapiens) (UniProt P10635). Kind of assay: qHTS Assay for Inhibitors and Substrates of Cytochrome P450 2D6 (AID 891). Note: potency is the fitted concentration of half-maximal effect; nearly all actives have a fitted effect of over 60% in size. An outline of the steps: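 Luminescent read-out of luciferin formed by 5 nM human CYP2D6 demethylating 30 uM Luciferin-ME EGE (Km level) over 60 min at room temperature after NADPH regeneration addition. Data normalized to full inhibition by 1.43 uM quinidine.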

The target of assay [2] is Dual specificity protein kinase CLK4 (Homo sapiens) (UniProt Q9HAZ1). Nature of the assay: qHTS Assay for Inhibitors of CDC-like Kinase 4 (ADP-Glo Assay) (AID 1771). For activity change, negative = inhibition: % is set by controls: 0 for no effect and ±100 for the full control effect. Note: nearly all actives have a fitted effect of over 70% in size. Note: potency is the fitted concentration of half-maximal effect. An outline of the steps: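 25 nM Clk4, 100 uM RS peptide, 1 uM ATP (final); 2 mM MgCl2, 0.5 mM EGTA, 2.5 mM DTT, 0.01% Triton X-100; 1 hr RT. ADP-Glo readout: ATP depletion 45 min, conversion/luciferase 30 min, luminescence.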

Assay [3] is described as follows: Confirmation and Secondary Assay for Modulators of Hemoglobin Beta Chain Splicing at IVS2 654 locus (AID 910).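 Note: HeLa cells stably carrying EGFP split by mutant beta-globin IVS2-654 intron; % of control where 0% means no effect.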 An outline of the steps:
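HeLa cells stably expressing EGFP interrupted by β-globin IVS2-654 intron, seeded overnight in Opti-MEM/2% FCS, then treated 2 days at 37 °C. Restored splicing read as total peak GFP intensity per well by laser scanning cytometry (488 nm excitation, 500–520 nm emission); 500 nM antisense PNA as control.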

A short description of assay [4]: Confirmation and Secondary Assay for Modulators of Hemoglobin Beta Chain Splicing at IVS2 705 locus (AID 930).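 Note: HeLa cells stably expressing the EGFP-705 splicing reporter; GFP fluorescence per well restored by corrected splicing of the IVS2-705 intron in EGFP; % of control where 0% means no effect.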 An outline of the steps: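 Per-well GFP, captured at 1 x 8 µm resolution with 488 nm excitation, served as the read-out for HeLa EGFP-705 cells incubated 2 days with test compound versus DMSO.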
Assay [5] has as its target DNA dC->dU-editing enzyme APOBEC-3G (Homo sapiens) (UniProt Q9HC16). Kind of assay: qHTS for inhibitors of Vif-A3G interactions: Validation (AID 588379). Note: 0% is about no effect. The method in brief: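 Yellow fluorescence (Ex 488, Em 500-530) of Vif-coexpressing HeLa A3G-eYFP cells, scanned by Acumen cytometer, reports blocked A3G degradation. Cells plated at 700/well overnight at 37 deg C before compound addition, then a further overnight compound incubation at 37 deg C.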

A short description of assay [6]: qHTS Assay for Identification of Small Molecule Agonists for Hypoxia Response Element Signaling Pathway (AID 914; active = well fitted activation curve with a large enough effect in the signal ratio, with a control signal flat, not every such curve was filed as active; the % refers to the signal ratio; note: potency is the fitted concentration of half-maximal effect; for activation: % of control where 0% means no effect). The following applies: ME-180 (cervical carcinoma) HRE-bla reporter, beta-lactamase ratio, CoCl2, 17 h; activation: stronger effect = higher value. An outline of the steps:
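In Opti-MEM containing 0.5% dialyzed FBS and 10 mM HEPES, ME-180 HRE-bla cells received a compound titration and EC50 CoCl2. They were incubated 17 hours, then CCF4-loaded 2.5 hours at room temperature before ratio reading.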

Assay [7] has as its target Cytochrome P450 2C9 (Homo sapiens) (UniProt P11712). Nature of the assay: qHTS Assay for Inhibitors and Substrates of Cytochrome P450 2C9 (AID 883). For activity change, negative = inhibition: % is set by controls: 0 for no effect and ±100 for the full control effect. Note: nearly all actives have a fitted effect of over 60% in size. Note: potency is the fitted concentration of half-maximal effect. The method in brief:
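Signal: luciferase luminescence reporting luciferin produced by CYP2C9. Conditions: 10nM enzyme, Luciferin-H 100uM at KM, 25mM KPO4, 37C, 60 min NADPH-driven reaction. Reference: 57uM sulphaphenazole as 100% inhibition.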

Assay [8] deals with Cytochrome P450 2C19 (Homo sapiens) (UniProt P33261). Nature of the assay: qHTS Assay for Inhibitors and Substrates of Cytochrome P450 2C19 (AID 899). Note: nearly all actives have a fitted effect of over 60% in size. Note: potency is the fitted concentration of half-maximal effect. The method in brief: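 Signal comes from luciferase acting on luciferin released by CYP2C19-mediated hydroxylation of Luciferin-H EGE, 10uM (KM). Assay mix: 5nM enzyme, 50mM KPO4; 60 min at 37C with NADPH regeneration. Data normalized against 57uM ketoconazole.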

For assay [9], the target named is Rap guanine nucleotide exchange factor 3 (Homo sapiens) (UniProt O95398). Kind of assay: Counterscreen qHTS for antagonist of cAMP-regulated guanine nucleotide exchange factor 3 (EPAC1) (AID 1645888).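 Note: fluorescence loss as bound BODIPY-GDP is released from Rap1B; % of control where 0% means no effect.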 An outline of the steps:
(§1)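 Rap1B–BODIPY-GDP (250 nM) with 50 uM GDP; compounds pin-transferred to 9.74 nM–152 uM final (activator) or from 7.32 nM upwards (inhibitor). Fluorescence Ex/Em 480/540 nm read at 5 and 30 min, then after adding cAMP or buffer, at room temperature.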

Assay [10] shares this target. Kind of assay: Counterscreen qHTS for agonist of cAMP-regulated guanine nucleotide exchange factor 3 (EPAC1) (AID 1645889). Note: % of control where 0% means no effect; nearly all actives have a fitted effect of over 40% in size. An outline of the steps:
as §1

Assay [11] deals with Catechol O-methyltransferase (Homo sapiens) (UniProt P21964). Nature of the assay: Confirmatory Screen for Target Class Profiling of Small Molecule Inhibitors of Methyltransferases (AID 1745852). For activity change, negative = inhibition: % is set by controls: 0 for no effect and ±100 for the full control effect. The following applies: MTase-Glo luminescence, SAH detection, recombinant enzyme; measured here: COMT max response; stronger effect = lower value.
Assay [12] has as its target Guanidinoacetate N-methyltransferase (Homo sapiens) (UniProt Q14353). The description is as above. The following applies: MTase-Glo luminescence, SAH detection, recombinant enzyme; at 57.3 µM (top of the series).
In assay [13] the target is Nicotinamide N-methyltransferase (Homo sapiens) (UniProt P40261). Described as above. The following applies: MTase-Glo luminescence, SAH detection, recombinant enzyme; measured here: NNMT max response; stronger effect = lower value.
Assay [14] addresses Phenylethanolamine N-methyltransferase (Homo sapiens) (UniProt P11086). The description is as above. The following applies: MTase-Glo luminescence, SAH detection, recombinant enzyme; measured here: PNMT max response; stronger effect = lower value.

Results filed as inconclusive are left out. Calls of active or inactive are those of the source. Unless noted, calls come from the whole dose curve; as a rule, active = well fitted curve in the direction sought with a large enough effect; inconclusive = small, poorly fitted or top-dose-only effect, or another doubt; inactive = no such curve, though single readings can be large; an effect the other way counts as inactive or inconclusive.

These results are taken from PubChem BioAssay (NCATS).

Chain of Dual specificity protein kinase CLK4 (Homo sapiens) (Q9HAZ1 whole entry, looked up): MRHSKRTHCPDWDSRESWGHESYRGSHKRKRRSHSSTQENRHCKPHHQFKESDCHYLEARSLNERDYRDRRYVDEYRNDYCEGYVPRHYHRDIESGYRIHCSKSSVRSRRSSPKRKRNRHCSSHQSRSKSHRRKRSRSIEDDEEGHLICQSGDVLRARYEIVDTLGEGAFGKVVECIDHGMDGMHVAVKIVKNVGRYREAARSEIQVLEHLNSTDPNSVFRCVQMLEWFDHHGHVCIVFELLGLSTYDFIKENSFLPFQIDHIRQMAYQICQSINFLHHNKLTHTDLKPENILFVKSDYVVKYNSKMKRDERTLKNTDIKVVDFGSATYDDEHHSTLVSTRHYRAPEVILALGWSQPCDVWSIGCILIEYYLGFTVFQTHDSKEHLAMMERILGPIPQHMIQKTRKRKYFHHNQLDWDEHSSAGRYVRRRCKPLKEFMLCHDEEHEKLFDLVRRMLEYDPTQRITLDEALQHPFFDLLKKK
Chain of Cytochrome P450 2D6 (Homo sapiens) (P10635 whole entry, looked up): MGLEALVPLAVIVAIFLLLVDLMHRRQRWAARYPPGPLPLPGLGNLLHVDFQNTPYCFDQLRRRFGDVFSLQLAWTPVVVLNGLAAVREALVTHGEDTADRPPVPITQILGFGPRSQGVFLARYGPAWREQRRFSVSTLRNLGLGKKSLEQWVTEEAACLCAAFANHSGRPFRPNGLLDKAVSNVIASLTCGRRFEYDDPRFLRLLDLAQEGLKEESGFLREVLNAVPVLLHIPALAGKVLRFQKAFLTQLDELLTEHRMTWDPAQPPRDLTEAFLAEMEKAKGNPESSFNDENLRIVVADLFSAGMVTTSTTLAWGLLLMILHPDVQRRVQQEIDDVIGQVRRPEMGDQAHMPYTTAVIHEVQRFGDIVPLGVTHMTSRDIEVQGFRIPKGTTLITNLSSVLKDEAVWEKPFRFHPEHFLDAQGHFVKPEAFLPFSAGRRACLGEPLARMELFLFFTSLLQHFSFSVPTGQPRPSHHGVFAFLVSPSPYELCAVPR
Chain of Cytochrome P450 2C19 (Homo sapiens) (P33261 whole entry, looked up): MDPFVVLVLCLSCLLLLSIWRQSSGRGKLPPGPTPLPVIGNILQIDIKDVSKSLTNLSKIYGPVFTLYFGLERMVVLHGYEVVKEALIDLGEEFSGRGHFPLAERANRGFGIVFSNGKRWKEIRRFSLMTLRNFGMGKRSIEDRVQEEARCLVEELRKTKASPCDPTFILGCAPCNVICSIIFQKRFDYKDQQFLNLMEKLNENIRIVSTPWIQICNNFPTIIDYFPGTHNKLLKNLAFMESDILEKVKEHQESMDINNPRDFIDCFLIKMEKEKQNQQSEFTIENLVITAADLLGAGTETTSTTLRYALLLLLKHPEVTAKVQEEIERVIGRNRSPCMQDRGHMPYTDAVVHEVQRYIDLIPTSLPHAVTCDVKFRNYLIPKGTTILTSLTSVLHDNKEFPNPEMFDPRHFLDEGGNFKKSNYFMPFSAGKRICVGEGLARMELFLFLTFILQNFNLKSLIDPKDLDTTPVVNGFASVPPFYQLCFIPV
Chain of DNA dC->dU-editing enzyme APOBEC-3G (Homo sapiens) (Q9HC16 whole entry, looked up): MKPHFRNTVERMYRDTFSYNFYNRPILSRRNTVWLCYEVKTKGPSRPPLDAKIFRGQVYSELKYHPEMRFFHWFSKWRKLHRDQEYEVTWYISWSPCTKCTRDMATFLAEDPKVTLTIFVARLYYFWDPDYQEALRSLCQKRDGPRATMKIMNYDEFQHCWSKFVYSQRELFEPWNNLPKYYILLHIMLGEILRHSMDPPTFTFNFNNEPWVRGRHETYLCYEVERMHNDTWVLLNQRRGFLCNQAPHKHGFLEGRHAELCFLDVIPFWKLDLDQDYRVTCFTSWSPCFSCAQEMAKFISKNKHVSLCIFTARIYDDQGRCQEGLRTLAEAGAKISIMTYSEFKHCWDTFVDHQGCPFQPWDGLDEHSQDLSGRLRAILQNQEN
Chain of Cytochrome P450 2C9 (Homo sapiens) (P11712 whole entry, looked up): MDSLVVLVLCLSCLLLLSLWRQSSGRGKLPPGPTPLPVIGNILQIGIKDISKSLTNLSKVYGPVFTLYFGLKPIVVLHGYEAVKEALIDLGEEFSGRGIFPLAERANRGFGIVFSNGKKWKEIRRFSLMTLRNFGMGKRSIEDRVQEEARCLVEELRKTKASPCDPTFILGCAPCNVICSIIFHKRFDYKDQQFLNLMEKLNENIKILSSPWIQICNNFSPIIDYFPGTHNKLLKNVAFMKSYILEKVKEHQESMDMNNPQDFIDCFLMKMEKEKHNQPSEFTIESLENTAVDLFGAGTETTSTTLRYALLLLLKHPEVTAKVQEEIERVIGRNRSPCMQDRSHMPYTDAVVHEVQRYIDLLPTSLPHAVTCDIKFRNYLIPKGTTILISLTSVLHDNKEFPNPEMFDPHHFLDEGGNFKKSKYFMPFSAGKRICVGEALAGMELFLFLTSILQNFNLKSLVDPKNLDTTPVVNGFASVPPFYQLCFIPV
Chain of Catechol O-methyltransferase (Homo sapiens) (P21964 whole entry, looked up): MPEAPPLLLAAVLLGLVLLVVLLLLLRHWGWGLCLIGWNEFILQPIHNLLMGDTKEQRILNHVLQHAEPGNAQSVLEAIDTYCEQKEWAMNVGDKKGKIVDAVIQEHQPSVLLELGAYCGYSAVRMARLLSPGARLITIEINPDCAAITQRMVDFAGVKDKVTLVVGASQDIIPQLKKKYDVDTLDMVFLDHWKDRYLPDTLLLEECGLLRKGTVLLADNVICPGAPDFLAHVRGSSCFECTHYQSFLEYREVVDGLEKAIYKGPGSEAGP
Chain of Phenylethanolamine N-methyltransferase (Homo sapiens) (P11086 whole entry, looked up): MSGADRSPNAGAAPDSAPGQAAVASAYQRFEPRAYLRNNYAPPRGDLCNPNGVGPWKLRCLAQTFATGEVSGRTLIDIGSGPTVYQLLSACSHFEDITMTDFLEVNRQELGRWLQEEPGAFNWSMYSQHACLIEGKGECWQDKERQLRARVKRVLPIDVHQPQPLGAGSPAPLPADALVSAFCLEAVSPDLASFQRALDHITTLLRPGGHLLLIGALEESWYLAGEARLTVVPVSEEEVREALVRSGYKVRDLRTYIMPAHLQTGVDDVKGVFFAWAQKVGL
Chain of Nicotinamide N-methyltransferase (Homo sapiens) (P40261 whole entry, looked up): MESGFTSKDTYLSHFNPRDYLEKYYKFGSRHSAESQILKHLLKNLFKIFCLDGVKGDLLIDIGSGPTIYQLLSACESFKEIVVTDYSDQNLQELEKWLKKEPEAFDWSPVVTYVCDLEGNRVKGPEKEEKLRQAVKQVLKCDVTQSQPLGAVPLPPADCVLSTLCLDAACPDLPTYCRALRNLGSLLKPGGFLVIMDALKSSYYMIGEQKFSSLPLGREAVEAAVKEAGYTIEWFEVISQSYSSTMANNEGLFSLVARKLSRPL
Chain of Rap guanine nucleotide exchange factor 3 (Homo sapiens) (O95398 whole entry, looked up): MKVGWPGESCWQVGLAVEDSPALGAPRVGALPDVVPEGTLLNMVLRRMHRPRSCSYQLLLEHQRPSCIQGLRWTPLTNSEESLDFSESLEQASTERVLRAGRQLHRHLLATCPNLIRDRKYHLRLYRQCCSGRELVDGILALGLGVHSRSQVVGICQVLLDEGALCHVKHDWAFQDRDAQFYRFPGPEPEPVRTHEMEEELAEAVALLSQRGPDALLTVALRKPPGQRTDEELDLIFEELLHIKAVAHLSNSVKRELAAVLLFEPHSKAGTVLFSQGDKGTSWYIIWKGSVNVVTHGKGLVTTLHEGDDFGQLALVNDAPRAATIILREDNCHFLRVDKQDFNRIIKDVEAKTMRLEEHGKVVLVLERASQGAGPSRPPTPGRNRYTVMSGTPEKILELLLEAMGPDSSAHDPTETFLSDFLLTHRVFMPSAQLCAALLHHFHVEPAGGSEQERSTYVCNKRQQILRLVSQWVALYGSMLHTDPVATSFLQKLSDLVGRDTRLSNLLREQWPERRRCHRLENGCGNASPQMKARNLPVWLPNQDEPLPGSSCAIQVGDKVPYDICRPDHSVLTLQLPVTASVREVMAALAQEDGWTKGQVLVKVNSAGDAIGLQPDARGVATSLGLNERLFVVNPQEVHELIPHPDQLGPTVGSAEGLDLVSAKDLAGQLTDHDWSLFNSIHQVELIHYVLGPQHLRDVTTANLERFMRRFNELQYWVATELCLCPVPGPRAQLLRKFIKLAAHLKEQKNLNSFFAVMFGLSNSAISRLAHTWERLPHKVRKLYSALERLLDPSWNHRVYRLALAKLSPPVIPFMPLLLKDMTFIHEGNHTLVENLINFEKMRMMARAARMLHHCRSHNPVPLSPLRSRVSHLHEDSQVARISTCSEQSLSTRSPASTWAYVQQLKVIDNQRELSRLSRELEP

`Cc1ccccc1-c1nc(N(C)Cc2ccco2)c2ccccc2n1`: the figures for the Potency in assay [1] and in assay [2] were 3.16 µM (active) and 28.2 µM (active), respectively. Consider `O=C(O)c1cc(=O)c2cccc(O)c2[nH]1`, for which the Potency result in assay [3] is “inactive”. Besides, in assay [4], the outcome is “inactive”. Turning to `COc1ccc2[nH]cc(CCNc3nc(-c4cccc(C#N)c4)nc4ccccc34)c2c1`, the Potency in assay [2] is 28.2 µM (active).

Turning to `OC[C@H]1O[C@@H](n2cnc3c(NCc4ccco4)ncnc32)[C@H](O)[C@@H]1O`, the outcome in [5] was “inactive”. In the case of `CN(C)c1ncc2nc(-c3ccc(F)cc3)c(=O)n(-c3ccccc3)c2n1`, in assay [2], the Potency entry is “inactive”. On to `COc1ccc(CNc2ncnc3ccc(-c4c(C)noc4C)cc23)c(OC)c1`, for which the Potency in assay [6] is 2 µM (active); in [2], 15.8 µM (active).

For the compound `COc1cccc(Nc2ncc3nc(-c4cn(C)c5ccccc45)c(=O)n(C[C@H]4CCCO4)c3n2)c1`, the Potency entry in [7] and in assay [2] was “inactive” throughout. As for `CS(=O)(=O)Nc1cccc(-c2ccc3ncnc(Nc4ccc(F)cc4)c3c2)c1`, the Potency result in assay [3] is “inactive”. The outcome in assay [4] was “inactive”.

`COCC(=O)N1CCC2(CCN(Cc3ccc(C#N)cc3)CC2)CC1`: the activation in assay [6] is 4.64% (inactive).

Regarding `COc1cc(C)c2c(c1C=O)Oc1c(c(C)c(O)c3c1C(O)OC3=O)OC2=O` (stereo unspecified), in assay [3], the Potency result was “inactive”. The outcome in [4] was “inactive”. Take `CS(=O)(=O)N1CCC2(CC1)CN(C(c1ccccc1)c1ccccc1)C2`: in assay [1], the Potency was 2.51 µM (active). On to `COc1ccccc1CNc1nc(-c2ccc3c(c2)OCO3)nc2ccccc12`, for which the Potency in assay [8] is 3.16 µM (active). On to `c1ccc(CNc2ccnc(-c3ccc4c(c3)OCO4)n2)cc1`, for which the Potency in assay [1] is 1.58 µM (active); in assay [8], 2 µM (active). Moreover, the Potency result in assay [3] was “inactive”. In addition, in [4], the outcome was “inactive”. For `c1csc(CNc2ccnc(-c3ccc4c(c3)OCO4)n2)c1`, the Potency in assay [1] is 0.501 µM (active); in [8], 5.01 µM (active). Turning to `COc1cccc(-c2cc(NCc3ccc(OC)cc3OC)ncn2)c1`, the Potency in assay [8] was 5.01 µM (active). Besides, the activation in [6] is 1.95% (inactive). With `CN(C)c1ncnc2ccc(-c3ccccc3C(F)(F)F)cc12`, in [8], the Potency is 3.98 µM (active). Take `COCCn1c(=O)c(-c2cccs2)nc2cnc(N3CCOCC3)nc21`: the Potency entry in assay [2] is “inactive”.

As for `CCCCCc1c2c(cc(O)c1C(=O)O)OC(=O)c1cc(C(=O)CCCC)c(OC)cc1O2`, the outcome in [9] and in assay [10] was “inactive” in each case. `CN(C)c1ncc2nc(-c3cccs3)c(=O)n(C3CC3)c2n1`: the Potency in [6] is 3.98 µM (active). For `Cn1cc(-c2nc3cnc(N4CCOCC4)nc3n(CCC#N)c2=O)c2ccccc21`, the Potency result in [2] was “inactive”. The same measure, in the same setting: next, `COc1cccc(Nc2ncc3ncc(=O)n(Cc4cccs4)c3n2)c1`: 0.794 µM (active).

As to `O=c1c(-c2cc(F)cc(F)c2)nc2cnc(N3CCOCC3)nc2n1-c1ccccc1`, the Potency in assay [6] is 2.51 µM (active). `N#C/C(=C\c1ccc(O)c(O)c1)C(=O)OCCc1cccs1`: in [8], the Potency is 6.31 µM (active). In addition, the outcome in assay [5] was “inactive”. Take `COc1ccc(CNc2nc(-c3ccc4c(c3)OCO4)nc3ccccc23)c(OC)c1`: in assay [8], the Potency is 7.94 µM (active). Also, in assay [2], the Potency result is “inactive”. As to `COc1ccc(-c2nc3cnc(Nc4cccc(OC)c4)nc3n(Cc3cccs3)c2=O)cc1`, the Potency result in [2] is “inactive”. Regarding `Cn1cccc1C(=O)N1CCC2(CC1)CN(c1cccc(-c3ccccc3)c1)C2`, in [7], the Potency result was “inactive”. Consider `COc1ccccc1-c1ccc2ncnc(N(C)Cc3ccco3)c2c1`, for which, in assay [2], the Potency was 14.1 µM (active).

Turning to `O=c1c(-c2ccc(Cl)cc2)nc2cncnc2n1Cc1ccccc1Cl`, the Potency in assay [8] is 3.98 µM (active). For the same compound, the activation in assay [6] is 25.2% (inactive). On to `CN(C)c1ncc2nc(-c3cc(F)cc(F)c3)c(=O)n(Cc3cccs3)c2n1`, for which the Potency result in assay [8] is “inactive”. The Potency in [6] was 0.126 µM (active). As to `N#CCCn1c(=O)c(-c2ccc(Cl)cc2)nc2cnc(Nc3ccccc3)nc21`, in [2], the Potency entry is “inactive”.

Consider `COc1cc(/C=C\c2ccc(OC)cc2OC)cc(OC)c1`, for which the Potency result in assay [8] is “inactive”. For the same compound, the outcome in assay [5] is “inactive”.

In the case of `COC(=O)C1=C(C)NC(C)=C(C(=O)OCCSc2ccccc2)[C@@H]1C`, the Potency in assay [7] was 3.16 µM (active); in assay [8] it was 0.199 µM (active). Moreover, the outcome in [5] is “inactive”. `COc1ccc(CNc2ncncc2-c2ccccc2C)c(OC)c1`: the Potency in assay [8] is 1.58 µM (active). The Potency result in assay [2] was “inactive”. `COc1cccc(-c2nccc(NCc3cccs3)n2)c1`: the Potency was 0.316 µM (active) in assay [1] and 8.91 µM (active) in assay [2]. Turning to `O=c1c(-c2ccc(F)c(F)c2)nc2cncnc2n1Cc1ccccc1Cl`, the values for the Potency in assay [7] and in [8] were 5.01 µM (active) and 6.31 µM (active), respectively. `COc1ccccc1CNc1nc(-c2cccc(C#N)c2)nc2ccccc12`: the Potency in [8] was 3.98 µM (active).

As to `O=c1c(-c2cccs2)nc2cnc(N3CCOCC3)nc2n1CCc1ccccc1`, in [2], the Potency entry is “inactive”. Consider `Cc1nc2cnc(Oc3cccc(Cl)c3)nc2n(C2CC2)c1=O`, for which the Potency result in [2] is “inactive”.

With `COc1ccc(-n2c(=O)c(-c3ccc(F)cc3)nc3cncnc32)cc1`, the Potency entry in assay [2] is “inactive”.

Take `COCCNc1ccnc(-c2ccccc2C)n1`: the Potency entry in assay [2] was “inactive”. On to `O=C(CCCCCN1C(=O)c2cccc3cccc(c23)C1=O)NO`, for which the activity in assay [11] is 0.323%; in [13] it was -12.3%; in assay [14], -6.54%. Besides, the activity change, negative = inhibition in assay [12] was found to be 0.722%.
